# High-throughput results: PubChem, several laboratories
# The list is not random: actives were taken first. Their share in the collection is about 4.3%.
# Wnt bcat act = Wnt/beta-catenin pathway activators, primary screen, cell-based, plate reader, single point. activation, % at 9.35 µM. 300,000 compounds, 1.2% hits. Wnt/beta-catenin reporter cell assay, activator; in the data active = activation above about 30%, passing the limit was not always enough;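 also: 0% = neutral control wells and 100% = positive control wells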
# esBAF inh = Bmi1 luciferase reporter increase in mESCs, primary screen, esBAF inhibitor project, mouse ES cells, Bmi1 luciferase knock-in, single point; reporter increase, % at 12.5 µM; AID 602393, 2012; 350,000 compounds, 2% hits; 24 h; 100% = twice the neutral-well signal; in the data active = activation above about 40%;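 also: 0% = median of the plate's neutral control wells and 100% = double that signal; a rise in the Bmi1 reporter signal indicates esBAF inhibition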
# AF4-AF9 inh = inhibitors of AF4 peptide binding to AF9, primary screen, biochemical, AlphaScreen, biotin-AF4 peptide, FLAG-AF9, single point. 350,000 compounds, 0.47% hits. Protein AF-9 (Homo sapiens), P42568. inhibition, % at 10 µM;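 active = every replicate reaching a set inhibition limit, whatever the replicate mean, cut at about 25% in these data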;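 also: 0% = plate neutral control median and 100% = total signal loss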
# MITF act = activators of MITF-driven TRPM1 promoter reporter, primary screen, cell-based, SK-MEL-5, luciferase, single point; SK-MEL-5 TRPM1-promoter luciferase, 24 h; % of positive control, neutral wells = 0; activation, % at 12.5 µM; 300,000 compounds, 0.75% hits; AID 588334, 2011;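 active = mean activation of at least 80% with every replicate also reaching 80%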;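 also: 0% = neutral control wells and 100% = parthenolide positive control wells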
# SMARCA2 activ = SMARCA2 (BRM) function activators, primary screen, cell-based, luminescence, high throughput | AID 652017, 2013 | 370,000 compounds, 1% hits | activation, % at 9.1 µM | MG213 cells, MMTV-luciferase reporter, dexamethasone, overnight; in the data active = activation above about 7.8%;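 also: 0% = vehicle wells and 100% = reference activator wells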
# FGF22 binding = binders of human FGF22 protein, primary screen, FGF22 synaptogenesis inhibitor project, biophysical, thermal shift, single point. recombinant FGF22 thermal shift, SYPRO orange fluorescence; percent of sucrose octasulfate shift, DMSO zero. 340,000 compounds, 1.5% hits. activity (Tm shift, normalised), % at 9.99 µM. Fibroblast growth factor 22 (Homo sapiens), Q9HCT0;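 active = mean Tm shift, scaled 0 neutral to 100 positive control, at about 1.3% or above, every replicate too, limit read from the data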
# Target sequence (Q9HCT0 whole entry, looked up): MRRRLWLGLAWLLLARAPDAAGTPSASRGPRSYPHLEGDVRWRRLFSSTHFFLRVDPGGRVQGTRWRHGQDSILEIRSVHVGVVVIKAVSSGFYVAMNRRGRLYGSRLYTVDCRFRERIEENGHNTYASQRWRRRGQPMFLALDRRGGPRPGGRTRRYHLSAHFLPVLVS
# SMARCA2 act conf = SMARCA2 (BRM) function activators, confirmation, cell-based, luminescence, triplicate; shares compounds with SMARCA2 activ; MG213 cells, MMTV-luciferase with dexamethasone, overnight; MG213 cells expressing E1A, Rb sequestered; DMSO wells 0%, reference activator 100%; activation, % at 9.1 µM; 3,500 compounds, 30% hits; AID 652260, 2013;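 active = activation above its plate's cutoff, the mean activation of tested wells plus 3 SD, cut at about 7.9% in these data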
# GAL4-VP16 Luc = GAL4-VP16 luciferase reporter activation, counter-screen for SMARCA2 (BRM) activator project, cell-based, pG5luc, luminescence, high throughput. HEK293 GAL4-VP16 pG5luc reporter; scaled: DMSO wells 0%, SAHA wells 100%. 3,500 compounds, 41% hits. AID 686939, 2013. shares compounds with SMARCA2 activ. activation, % at 9.1 µM;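 active = activation above the solvent-only control well mean plus 3 SD, averaged across control plates, cut at about 5.2% in these data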
# * hit, by the source's call; ? = inconclusive; · = no result shown.
SMILES,Wnt bcat act,esBAF inh,AF4-AF9 inh,MITF act,SMARCA2 activ,FGF22 binding,SMARCA2 act conf,GAL4-VP16 Luc
O=C(Nc1ccc2c(c1)[C@H]1C[C@H](CC(=O)N3CCCCC3)O[C@H](CO)[C@H]1O2)C1CCOCC1,·,-4,-3,·,·,0,·,·
C[C@H](CO)N1C[C@H](C)[C@H](CN(C)S(=O)(=O)c2cn(C)cn2)Oc2ccc(NC(=O)Nc3cccc4ccccc34)cc2CC1=O,·,6,3,·,·,0,·,·
Cc1csc(NC(=O)c2cc(C)on2)n1,40*,2,-7,55,11*,0,4,7.5*
CC(C)c1cc(C(=O)Nc2ccc3c(c2)OCO3)no1,25,1,5,10,8.0*,0,3,9.1*
COc1cccc2c(=O)c(C(=O)NCc3cccs3)c[nH]c12,?,?,·,·,10*,·,17*,5.9*
CC(=O)Nc1sc(NC(=O)c2ccc([N+](=O)[O-])cc2)nc1-c1cccs1,0,·,0,·,9.4*,0,-5,0
O=C(c1ccncc1)N1CC2(C1)[C@@H](c1ccccc1)[C@@H](CO)N2CC1CCCC1,·,·,1,·,·,0,·,·
CN(C)Cc1cc(O)c(CN(C)C)cc1O,0,·,-4,·,8.0*,0,7,2
CCCNC(=O)N(C)C[C@H]1Oc2cc(C#CC(C)(C)O)ccc2S(=O)(=O)N([C@@H](C)CO)C[C@@H]1C,·,-39,-2,·,·,0,·,·
O=C(COC(=O)c1c2c(nc3ccccc13)/C(=C\c1cccs1)CCC2)Nc1ccccc1,-4,·,5,6,6,0,·,·
O=C(CCS(=O)(=O)c1cc2c(cc1Cl)NC(=O)CO2)NCCc1ccccc1,-1,3,-1,5,0,0,·,·
O=C(c1cccs1)N1CCN(Cc2ccccc2)CC1,-2,·,-28,-16,-2,0,·,·
CN(C)S(=O)(=O)c1ccc(Cl)c(NC(=O)CN2CCC(Cc3ccccc3)CC2)c1,-2,·,-3,-1,-3,-1,·,·
O=C(C[C@@H]1C=C[C@H](NC(=O)Nc2ccc3c(c2)OCO3)[C@@H](CO)O1)NCc1ccc2c(c1)OCO2,·,5,2,·,·,0,·,·
Cc1ccc(/C=C/C2=NN(C)C(=O)CC2)cc1,15,38,0,63,8.3*,0,6,6.6*
OCC1OC(n2cnc3c(/C=C(\O)c4ccccc4)ncnc32)C(O)C1O (stereo not drawn),-5,·,7,0,8.9*,0,-2,3
COc1cccc2cc(C(=O)OCC(=O)NCc3ccc4c(c3)OCO4)c(=O)oc12,-1,·,-6,45,11*,0,6,5
CCC(C)NC(=O)C1(N2C(=O)c3ccccc3C2=O)CCCC1 (stereo not drawn),-4,4,1,2,8.8*,0,1,0
Cc1ccccc1Cn1cc(COC(=O)Nc2ccc(F)cc2)nn1,·,·,·,·,-1,·,·,·
C=CCn1c(SCC(=O)Nc2ccc(-c3nc4ccc(C)cc4s3)cc2)nnc1-c1ccncc1,?,35,-4,42,8.9*,0,5,9.2*
O=C(NCc1cc(F)cc(F)c1)[C@@H]1[C@@H](CO)[C@@H]2Cn3c(cccc3=O)[C@H]1N2C(=O)c1ccccn1,·,·,-5,·,·,·,·,·
C[C@@H]1CN([C@@H](C)CO)C(=O)c2cc(-c3ccccc3)cnc2O[C@H]1CN(C)Cc1ccc(C(=O)O)cc1,·,-1,-1,·,·,0,·,·
O=C(CSc1ccc(-c2cccs2)nn1)N1CCCCCC1,·,50*,·,-7,13*,·,5,5.7*
COc1ccc(/C=C/c2noc(-c3ccccc3O)n2)cc1,·,·,·,98*,8.6*,·,7,7.0*
Cc1cc(NCCN2CCOCC2)c2ccc3ccccc3c2n1,57*,·,1,20,11*,43*,21*,3
SMILES,Wnt bcat act,esBAF inh,AF4-AF9 inh,MITF act,SMARCA2 activ,FGF22 binding,SMARCA2 act conf,GAL4-VP16 Luc
Cc1noc(C)c1S(=O)(=O)Nc1ccc2c(c1)C(=O)N([C@H](C)CO)C[C@@H](C)[C@H](CN(C)S(=O)(=O)c1cccs1)OCCCC[C@@H](C)O2,·,-7,·,·,·,0,·,·
O=C(Nc1ccc(Nc2ccccc2)cc1)c1cccc(F)c1,7,?,2,·,9.0*,0,6,6.7*
O=C(Nc1cccnc1)c1scc2c1OCCO2,-6,-9,·,-9,-2,·,·,·
Cc1cc(C(=O)CSc2nnc(N)s2)c(C)n1Cc1ccco1,7,·,-3,61,12*,42,5,5
COc1ccc(NC(=O)N(C)C[C@H]2OCc3ccccc3-c3c(n(C)c4ccccc34)C(=O)N([C@@H](C)CO)C[C@H]2C)c(OC)c1,·,12,2,·,·,0,·,·
CCCCc1ccc(NC(=O)COCC)cc1,·,33,·,·,8.1*,·,3,5
NS(=O)(=O)c1ccc(CCNC(=O)c2cccc3ccccc23)cc1,-2,-1,-2,-1,-2,0,·,·
Nn1c(SCC(=O)Nc2nccs2)nnc1-c1cc(-c2ccccc2)n[nH]1,·,·,·,·,9.6*,·,5,2
Cc1ccc(CNC(=O)CCS(=O)(=O)c2ccc(C)cc2)cc1,-1,-5,-2,-7,10*,1,-1,0
C/C=C/c1ccc([C@H]2[C@@H](CO)N(C(=O)CC)[C@@H]2CNC(=O)C2CC2)cc1,·,-4,-2,·,·,0,·,·
O=c1c2ccccc2nc2sc(Nc3ccc(F)cc3)nn12,29,?,-1,51,4,0,·,·
C[C@@H]1CCCCO[C@@H](CN(C)C(=O)Nc2ccccc2)[C@H](C)CN([C@H](C)CO)C(=O)c2cc(NC(=O)c3ccccc3)ccc2O1,·,8,2,·,·,0,·,·
Cc1csc(NC(=O)CSc2ccccc2F)n1,1,·,-2,43,8.4*,0,2,4
C/C=C/c1ccc2c(c1)O[C@@H](CN(C)C(=O)Nc1cc(F)ccc1F)[C@H](C)CN([C@H](C)CO)S2(=O)=O,·,-1,2,·,·,0,·,·
O=C(Oc1c(CN2CCOCC2)cc(Cl)c2cccnc12)c1ccccc1,-2,2,3,-64,35*,0,11*,-2
Cc1ccc(S(=O)(=O)Nc2ccc3c(c2)CC(=O)N([C@H](C)CO)C[C@H](C)[C@@H](CN(C)C(=O)NC2CCCCC2)O3)cc1,·,0,-1,·,·,0,·,·
